# In PubChem BioAssay (Tox21):
# Inconclusive results are not listed. A call without a number means that no potency is given here. Active and inactive are the calls of the source. Unless noted, the call rests on the fitted dose curve; in most records, active means well fitted curve in the direction sought with a large enough effect in the repeat runs; inconclusive means weak or mixed curves; inactive means no such curve, though single readings can be large; an effect the other way counts as inactive or inconclusive.
# Columns and labels:
# [1] = A CellTox Green Cytotoxicity Assay to monitor cytotoxicity in HepG2 cells - 0 hour (AID 1224882); conditions: CellTox Green fluorescence; series mostly up to 76.8 µM; further: nearly all actives have a fitted effect of over 35% in size
# Procedure, shortened: (§1)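 Cells and non-lytic dye reagent are dispensed together (600 HepG2 cells/well) and incubated 5 h before DMSO compound transfer. Kinetic fluorescence is then recorded in the same wells during 40 h at 37 C.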
# [2] = A CellTox Green Cytotoxicity Assay to monitor cytotoxicity in HepG2 cells - 32 hour (AID 1224883); conditions: CellTox Green fluorescence; series mostly up to 76.8 µM; further: nearly all actives have a fitted effect of over 50% in size; further: potency means the concentration at half of the fitted maximal effect
# Procedure, shortened: as §1
# [3] = qHTS RealTime-Glo MT Cell Viability Assay in HepG2 cells - 16 hour (AID 1224885); conditions: RealTime-Glo luminescence; series mostly up to 76.8 µM; further: nearly all actives have a fitted effect of over 50% in size; further: potency means the concentration at half of the fitted maximal effect
# Procedure, shortened: (§2)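 Cells + NanoLuc/prosubstrate dispensed (600 cells/well) → 5 h at 37 C/5% CO2 → compounds in DMSO transferred → 40 h incubation at 37 C, luminescence read at 0, 8, 16, 24, 32, 40 h.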
# [4] = qHTS RealTime-Glo MT Cell Viability Assay in HEK293 cells - 8 hour (AID 1224887); conditions: RealTime-Glo luminescence; series mostly up to 76.8 µM; further: nearly all actives have a fitted effect of over 50% in size; further: potency means the concentration at half of the fitted maximal effect
# Procedure, shortened: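 Real-time viability in HEK293: signal arises when living cells convert a prosubstrate for NanoLuc in the medium, so luminescence tracks viable cell number. Compound (23 nL, DMSO) added 5 h post-seeding; kinetic reads at 0–40 h, 37 C.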
# [5] = A CellTox Green Cytotoxicity Assay to monitor cytotoxicity in HEK293 cells - 16 hour (AID 1224888); conditions: CellTox Green fluorescence; series mostly up to 76.8 µM; further: nearly all actives have a fitted effect of over 35% in size; further: potency means the concentration at half of the fitted maximal effect
# Procedure, shortened: (§3)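 Cells (HEK293, 600/well) and dye reagent are dispensed together. After 5 h at 37 C, 23 nL compound is pinned in. Plates stay at 37 C for 40 h with fluorescence read at 0h, 8h, 16h, 24h, 32h and 40h.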
# [6] = A CellTox Green Cytotoxicity Assay to monitor cytotoxicity in HepG2 cells - 8 hour (AID 1224890); conditions: CellTox Green fluorescence; series mostly up to 76.8 µM; further: nearly all actives have a fitted effect of over 45% in size; further: potency means the concentration at half of the fitted maximal effect
# Procedure, shortened: as §1
# [7] = qHTS assay to identify small molecule antagonists of the estrogen receptor alpha (ER-alpha) signaling pathway using the BG1 cell line in the presence of 0.1 nM 17-beta-estradiol - cell viability counter screen (AID 1259241); conditions: VM7Luc4E2 (BG1) viability, CellTiter-Fluor protease, 22 h, 0.1 nM estradiol agonist added; series mostly up to 92.4 µM; further: nearly all actives have a fitted effect of over 40% in size; further: potency means the concentration at half of the fitted maximal effect
# Procedure, shortened: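 Cytotoxicity counter-screen: live-cell protease activity measured by fluorescence (30 min reagent step) in the same wells. Cells were VM7Luc4E2 with endogenous ER-alpha and ERE-driven luciferase, treated 22 hr at 37C alongside 0.1 nM 17beta-estradiol final.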
# [8] = qHTS assay to identify small molecule antagonists of the androgen receptor (AR) signaling pathway using the MDA cell line in the presence of 0.5 nM R1881 - cell viability counter screen (AID 1259242); conditions: MDA-kb2 viability, CellTiter-Fluor protease fluorescence, 16 h; series mostly up to 92.4 µM; further: nearly all actives have a fitted effect of over 45% in size; further: potency means the concentration at half of the fitted maximal effect
# Procedure, shortened: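 Steps: plate MDA-kb2 cells, rest 5 hr at 37C without CO2; pin in compounds in DMSO; add R1881 to 0.5 nM final; incubate 16 hr; add CellTiter-Fluor, 30 min; read fluorescence.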
# [9] = qHTS assay to identify small molecule phospholipidosis (PLD) inducers (AID 1259344; active means well fitted curve in the direction sought with a large enough effect; an effect the other way counts as inactive or inconclusive); conditions: HepG2 phospholipidosis, LipidTOX Red imaging, 24 h; series mostly up to 38.3 µM
# Procedure, shortened: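 Image-based: LipidTOX Red pit count/intensity per well and per cell; HepG2, 24 h compound at 37 C, PFA fixation, Hoechst counterstain.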
# [10] = qHTS assay to identify small molecule HDAC inhibitors (AID 1259364); conditions: HCT-116 HDAC-Glo I/II luminescence, 2 h; series mostly up to 92.4 µM;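 further: wild-type HCT-116 cells with endogenous class I/II HDAC activity; top concentration of the series differs between compounds; nearly all actives have a fitted effect of over 45% in size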
# Procedure, shortened: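 Cells (HCT-116, wild type) are seeded at 1,500 per well, incubated overnight, treated with compound in DMSO for 2 hr, then developed with HDAC-Glo I/II reagent for 30 min at room temperature.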
# [11] = qHTS assay to identify small molecule HDAC inhibitors - cell viability counter screen (AID 1259365); conditions: HCT-116 viability, CellTiter-Glo ATP luminescence, 2 h; series mostly up to 92.4 µM; further: nearly all actives have a fitted effect of over 50% in size; further: potency means the concentration at half of the fitted maximal effect
# Procedure, shortened: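 CellTiter-Glo luminescence (30 min, room temperature) reported viability after a 2 h compound exposure at 37 C. Cells: wild-type HCT-116, 1,500 per well, seeded the night before.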
# [12] = qHTS assay to identify small molecule antagonists of the sonic hedgehog signaling (Shh) pathway - cell viability counter screen (AID 1259367); conditions: NIH/3T3 Gli1-Luc viability, CellTiter-Fluor, 24 h; series mostly up to 42.5 µM; further: nearly all actives have a fitted effect of over 55% in size; further: potency means the concentration at half of the fitted maximal effect
# Procedure, shortened: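 Tox21 library chemicals were tested on a Gli1-Luc NIH/3T3 clone (2,000 cells/well) stimulated by conditioned medium; viability was quantified as fluorescence from CellTiter-Fluor reagent added at 23 hr.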
# [13] = qHTS assay to identify small molecule agonists of the sonic hedgehog signaling (Shh) pathway (AID 1259368; calls by dose curve;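 further: NIH/3T3-derived 3T3Gli1-Luc cells carrying a stable Gli1-driven firefly luciferase reporter; nearly all actives have a fitted effect of over 15% in size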); conditions: NIH/3T3 Gli1-Luc reporter, luciferase, 24 h; series mostly up to 92.4 µM
# Procedure, shortened: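 Cells of a mouse NIH/3T3 clone stably expressing luciferase under the Gli1 transcriptional response element are exposed to test chemicals for 24 hr at 37 C. Pathway activation is detected as a rise in luminescence.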
# [14] = qHTS RealTime-Glo MT Cell Viability Assay in HEK293 cells - 24 hour (AID 1224886); conditions: RealTime-Glo luminescence; series mostly up to 76.8 µM; further: nearly all actives have a fitted effect of over 50% in size; further: potency means the concentration at half of the fitted maximal effect
# Procedure, shortened: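 Tox21 10K qHTS, HEK293, 600 cells/well, RealTime-Glo reagent co-dispensed with cells; 5 h preincubation, compound by pintool, 37 C, luminescence at 0–40 h.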
# [15] = qHTS RealTime-Glo MT Cell Viability Assay in HepG2 cells - 0 hour (AID 1224889); conditions: RealTime-Glo luminescence; series mostly up to 76.8 µM; further: nearly all actives have a fitted effect of over 50% in size; further: potency means the concentration at half of the fitted maximal effect
# Procedure, shortened: as §2
# [16] = molecular target: Estrogen receptor (Homo sapiens) (UniProt P03372); experiment: qHTS assay to identify small molecule antagonists of the estrogen receptor alpha (ER-alpha) signaling pathway using the BG1 cell line in the presence of 0.1 nM 17-beta-estradiol (AID 1259244); conditions: VM7Luc4E2 (BG1) ERE-luciferase, antagonist mode, 0.1 nM E2, 22 h; series mostly up to 92.4 µM; further: nearly all actives have a fitted effect of over 50% in size; further: potency means the concentration at half of the fitted maximal effect
# Procedure, shortened: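 Antagonist mode: compounds in DMSO are pinned onto VM7Luc4E2 reporter cells, 0.1 nM final 17beta-estradiol is added, and after 22 h at 37C luciferase luminescence is measured with ONE-Glo.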
# [17] = qHTS assay to identify small molecule agonists of the sonic hedgehog signaling (Shh) pathway - cell viability counter screen (AID 1259366); conditions: NIH/3T3 Gli1-Luc viability, CellTiter-Fluor, 24 h; series mostly up to 92.4 µM; further: nearly all actives have a fitted effect of over 50% in size; further: potency means the concentration at half of the fitted maximal effect
# Procedure, shortened: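 Cytotoxicity counter screen: CellTiter-Fluor reagent added after 23 h compound exposure, then 1 h at 37C and fluorescence read. Cells were 3T3 Gli1-Luc, seeded 2,000 per well and dosed 4 h post-plating.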
# [18] = molecular target: Androgen receptor (Homo sapiens) (UniProt P10275); experiment: qHTS assay to identify small molecule antagonists of the androgen receptor (AR) signaling pathway using the MDA cell line in the presence of 0.5 nM R1881 (AID 1259243); conditions: MDA-kb2 MMTV-luciferase, R1881 0.5 nM, 16 h; series mostly up to 92.4 µM; further: nearly all actives have a fitted effect of over 50% in size; further: potency means the concentration at half of the fitted maximal effect
# Procedure, shortened: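 Stably transfected MDA-kb2 cells express luciferase from an MMTV promoter bearing both AR and GR response elements. Compounds plus 0.5 nM R1881 (final) were incubated 16 hr at 37C without CO2, then luminescence measured.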
# [19] = A CellTox Green Cytotoxicity Assay to monitor cytotoxicity in HEK293 cells - 8 hour (AID 1224884); conditions: CellTox Green fluorescence; series mostly up to 76.8 µM; further: nearly all actives have a fitted effect of over 35% in size
# Procedure, shortened: as §3
# Sequence of Androgen receptor (Homo sapiens) (P10275 whole entry, looked up): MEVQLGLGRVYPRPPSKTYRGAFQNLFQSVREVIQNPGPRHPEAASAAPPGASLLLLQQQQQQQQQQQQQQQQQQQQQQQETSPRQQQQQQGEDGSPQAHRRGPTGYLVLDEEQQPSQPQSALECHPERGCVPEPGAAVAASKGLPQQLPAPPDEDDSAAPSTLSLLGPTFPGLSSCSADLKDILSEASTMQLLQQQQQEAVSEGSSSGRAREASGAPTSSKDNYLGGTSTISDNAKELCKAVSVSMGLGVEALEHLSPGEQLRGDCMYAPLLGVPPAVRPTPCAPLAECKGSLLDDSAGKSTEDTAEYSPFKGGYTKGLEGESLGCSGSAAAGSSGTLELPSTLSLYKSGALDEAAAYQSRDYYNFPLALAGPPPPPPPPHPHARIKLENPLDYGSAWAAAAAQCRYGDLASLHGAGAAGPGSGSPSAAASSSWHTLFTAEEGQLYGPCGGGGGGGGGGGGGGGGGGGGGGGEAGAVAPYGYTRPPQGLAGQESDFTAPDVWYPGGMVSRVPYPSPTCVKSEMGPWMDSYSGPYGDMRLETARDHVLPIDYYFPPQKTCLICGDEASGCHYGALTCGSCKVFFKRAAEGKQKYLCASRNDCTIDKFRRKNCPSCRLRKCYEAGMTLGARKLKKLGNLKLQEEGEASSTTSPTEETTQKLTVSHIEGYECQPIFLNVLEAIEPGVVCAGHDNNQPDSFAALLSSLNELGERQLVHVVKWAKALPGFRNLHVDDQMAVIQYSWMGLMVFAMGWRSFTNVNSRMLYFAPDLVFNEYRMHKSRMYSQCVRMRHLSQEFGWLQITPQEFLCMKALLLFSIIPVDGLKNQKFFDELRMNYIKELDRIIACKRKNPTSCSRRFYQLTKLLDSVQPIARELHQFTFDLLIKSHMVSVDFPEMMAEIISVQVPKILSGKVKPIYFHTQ
# Sequence of Estrogen receptor (Homo sapiens) (P03372 whole entry, looked up): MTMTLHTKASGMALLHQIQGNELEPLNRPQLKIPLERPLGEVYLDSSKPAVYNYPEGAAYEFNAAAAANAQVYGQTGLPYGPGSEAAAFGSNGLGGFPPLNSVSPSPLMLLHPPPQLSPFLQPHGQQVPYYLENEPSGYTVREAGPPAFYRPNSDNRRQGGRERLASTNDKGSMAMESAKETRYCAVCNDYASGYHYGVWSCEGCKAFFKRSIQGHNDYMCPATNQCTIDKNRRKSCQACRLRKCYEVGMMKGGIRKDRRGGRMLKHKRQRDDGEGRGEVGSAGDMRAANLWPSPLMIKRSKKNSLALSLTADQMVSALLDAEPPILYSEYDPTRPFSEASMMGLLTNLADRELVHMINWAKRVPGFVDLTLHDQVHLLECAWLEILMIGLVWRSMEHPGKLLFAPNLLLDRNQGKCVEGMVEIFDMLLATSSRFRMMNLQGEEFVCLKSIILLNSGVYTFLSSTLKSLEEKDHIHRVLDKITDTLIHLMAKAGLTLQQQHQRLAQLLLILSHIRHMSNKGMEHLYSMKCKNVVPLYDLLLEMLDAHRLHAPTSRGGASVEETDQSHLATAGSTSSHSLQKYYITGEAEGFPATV
SMILES,Potency [1],Potency [2],Potency [3],Potency [4],Potency [5],Potency [6],Potency [7],Potency [8],Potency [9],Potency [10],Potency [11],Potency [12],Potency [13],Potency [14],Potency [15],Potency [16],Potency [17],Potency [18],Potency [19]
CCCCC(CC)COC(=O)c1ccccc1C(=O)O (configuration not stated),inactive,inactive,inactive,inactive,inactive,inactive,inactive,inactive,inactive,inactive,inactive,inactive,inactive,,,,,,
C=C(C)C(=O)OCC(O)COc1ccc(C(C)(C)c2ccc(OCC(O)COC(=O)C(=C)C)cc2)cc1 (configuration not stated),inactive,,,11 µM (active),inactive,inactive,27.3 µM (active),,,inactive,inactive,,inactive,11 µM (active),inactive,21.7 µM (active),inactive,,
O=S1(=O)CC(Cl)(Cl)C(Cl)(Cl)C1,inactive,7.76 µM (active),6.92 µM (active),12.3 µM (active),,13.8 µM (active),21.7 µM (active),,,inactive,48.6 µM (active),2.17 µM (active),inactive,,inactive,21.7 µM (active),1.37 µM (active),5.45 µM (active),
Fc1ccc(C(c2ccc(F)cc2)N2CCN(C/C=C/c3ccccc3)CC2)cc1,inactive,inactive,,,inactive,inactive,inactive,,,inactive,inactive,inactive,,,inactive,,inactive,,
O=Cc1cc(O)ccc1Br,inactive,,inactive,inactive,inactive,inactive,inactive,inactive,,,inactive,inactive,,,inactive,,,,
Oc1ccc2c(c1)-c1ccccc1C2,inactive,49 µM (active),,,,,inactive,inactive,,inactive,inactive,inactive,inactive,,inactive,,,7.7 µM (active),
CCCCCCCCCCCCc1ccc(O)cc1,inactive,15.5 µM (active),,43.6 µM (active),49 µM (active),17.4 µM (active),,,,,inactive,,inactive,43.6 µM (active),inactive,61.1 µM (active),,,
CC(=O)N1CCN(c2ccc(OC[C@H]3CO[C@](Cn4ccnc4)(c4ccc(Cl)cc4Cl)O3)cc2)CC1,inactive,49 µM (active),49 µM (active),24.5 µM (active),49 µM (active),inactive,,61.1 µM (active),,inactive,,27.3 µM (active),inactive,,24.5 µM (active),27.3 µM (active),54.5 µM (active),,
Oc1ccc(C2(c3ccc(O)cc3)CC3CC2C2CCCC32)cc1 (configuration not stated),inactive,,inactive,,,inactive,inactive,,,,inactive,,inactive,,inactive,0.117 µM (active),58.7 µM (active),52.3 µM (active),
CC(C)OC(=O)c1cc2c(OCC(O)CNC(C)(C)C)cccc2[nH]1 (configuration not stated),inactive,,inactive,9.52 µM (active),,inactive,inactive,,,inactive,inactive,inactive,inactive,9.52 µM (active),inactive,,,,
CCCCC(CC)COP(=O)(O)OCC(CC)CCCC (configuration not stated),inactive,,inactive,inactive,38.9 µM (active),inactive,inactive,inactive,,inactive,inactive,inactive,inactive,,inactive,inactive,inactive,,inactive
CN1CCN(CCC(=O)N2c3ccccc3Sc3ccc(C(F)(F)F)cc32)CC1,,19 µM (active),,,inactive,,inactive,,,inactive,inactive,,,,,,,,inactive
O=C(OCC(COC(=O)c1ccccc1)(COC(=O)c1ccccc1)COC(=O)c1ccccc1)c1ccccc1,inactive,inactive,inactive,24.5 µM (active),,inactive,inactive,inactive,,,inactive,inactive,,48.9 µM (active),inactive,,inactive,,
CC1(C)CCC(C)(C)c2cc(C(=O)Nc3ccc(C(=O)O)cc3)ccc21,inactive,,inactive,inactive,inactive,inactive,inactive,inactive,,inactive,,,inactive,inactive,,,,inactive,
